Data taken from the supplement of paper PMC6555819.

Each sequence was assayed on LXRb homodimer (NR concentration 270 nM) (assay: PBM binding z-score (relative to random genomic background probes); higher = stronger binding; sequences stand for … in GC…GCGATTGACAGCGTAGAATGAAGG).
Summary of the method: (§1)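 Random background probes are the reference for binding z-scores. These scores derive from regression-normalized fluorescence on custom Agilent 4×180K protein-binding microarrays incubated 1 h with ligand-free nuclear receptor dimers. Binding was detected with antibodies against each partner (one per run).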

Sequence | PBM binding z-score
ATCTCTAGGTAAATGTTCAGTGAATCCCGAGGAT | 0.584
AGTCAAAGTTCAGGACGAGGTAAAGTAAAGCACG | 0.465
CCTACTGGGCCAAAGGTCATAGATTCCAATGCTC | 0.244
AGTAAAAGTTCACTAGGTAACGTAAGATTCAGCT | 1.17
GCTTCCGGGTCAAAGGTTATAGCATGAATAGAAT | 0.776
CAAACTAGGTCACGAAAGGTCAAAATCGAATGAC | 2.57
CGAACTAGGTCAAAGGACACTGAAAGGCGACGTA | -0.198
GGAACGGGGGCATTCGAGTTGATAGCATGGCGAT | 6.54
ACTAGGAGGACAAAGGTCAGAGCTACGCCAGTGA | 0.612
TATACTGGGTCAAAGGCCAGAGTACGAATGTCGA | 1.32
CAAACTAGGTCAAGGTCAAATTCGGTTTGTGCCA | 2.23
AGTCAAAGTTCACTAGGCAACGTAAGATTCAGCT | 0.757
CGTCCAAGGTCAATGTTAGGTCAGTGAAAGCATT | 1.35
CGTCCAAGGTCAGAGAGGTCAGTGTATGCCGAGT | 0.458
ACTAGCAGGCCAAAGGTCACTCAAGATTAGTCCG | 0.456
GATACAGGGTGAGCTAGAGGCCAGAGTATGGAAA | -1.4
CAAACTAGGTCAAAGGTCAACGTCGAGCCAACCA | 2.37
CGGACTGGGGCAAAGGTTACCATACTCAGTACGA | -0.125
GCATACGGGTCAAAGGTTATAGCATGAATAGAAT | 0.733
ACTAGCAGGTCAAGGGTCACTCAAGATTAGTCCG | 0.671

Sequence | PBM binding z-score
CAAACTAGGTCACGAGGTCAAAGTCCGCTTCCCG | 1.09
TCATATAGGTTAAGGTGAAAGTCGAACGATATGA | 0.204
CTAACTAGGTCACGAAAGGTCAAAGTCGAATGAC | 2.3
CCTGCTAGGACAATGGTCAGCTAAAGCAGCTCGC | -1.1
CAAACTAGGTCAAAGGTCAAGGTCGAGCCAACCA | 2.23
GATACAGGGTCAAGGCCAGAATACGCGTATTGAT | 0.223
CGAACTAGGTCAGAGCAGGACAGTGAAGGATGAT | -0.67
CAAACTAGGTCAAAGGTCAAAGACGAGCCAACCA | 2.82
ATCTCTAGGTGAAAGTTCAGTGAATCCCGAGGAT | 0.429
CAAACTAGGTCACAGAGGTCAAAGTTCGTGCGTA | 2.18
CCTTACGGGTCTAGGTTATAGCACGGGTGGTACG | -0.281
TCTTGTAGATCAAAGGTCAAGAAAGCCGAAGCCT | 1.25
ATATGTAGGTCAGGGTCATTCAGAAAGTAGGGAA | 2.07
AGTCAAAGTTCATCTGGGTAACGTAAGATATGCT | 1.69
TTACCAAGGTAAAAGGTCGTTGATGCACGCCTTG | 0.0385
ACTAGAAGGCCAAGGGTCACTCAAGATTAGTCCG | -0.267
GATACAGGGTCAGCTAGAGGTCAGAGTATGGAAA | 0.386
TCATATAGGTAATAAAGGTGAAAGTCGGCATCTA | 0.336
TCTTGTAGATCAAAGCTTAAGAAAGCCGAAGCCT | -0.532

These sequences were tested on PPARa:RXRa (NR concentration 270 nM, RXRa partner concentration 90 nM) in the same assay as above.
Summary of the method: as §1

Sequence | PBM binding z-score
ATCTCTAGGTAAATGTTCAGTGAATCCCGAGGAT | 0.133
AGTCAAAGTTCAGGACGAGGTAAAGTAAAGCACG | 3.54
CCTACTGGGCCAAAGGTCATAGATTCCAATGCTC | 6.34
AGTAAAAGTTCACTAGGTAACGTAAGATTCAGCT | 4.32
GCTTCCGGGTCAAAGGTTATAGCATGAATAGAAT | 6.97
CAAACTAGGTCACGAAAGGTCAAAATCGAATGAC | 6.41
CGAACTAGGTCAAAGGACACTGAAAGGCGACGTA | 5.49
GGAACGGGGGCATTCGAGTTGATAGCATGGCGAT | 3.99
ACTAGGAGGACAAAGGTCAGAGCTACGCCAGTGA | 5.33
TATACTGGGTCAAAGGCCAGAGTACGAATGTCGA | 5.52
CAAACTAGGTCAAGGTCAAATTCGGTTTGTGCCA | 6.07
AGTCAAAGTTCACTAGGCAACGTAAGATTCAGCT | 4.5
CGTCCAAGGTCAATGTTAGGTCAGTGAAAGCATT | 5.51
CGTCCAAGGTCAGAGAGGTCAGTGTATGCCGAGT | 4.71
ACTAGCAGGCCAAAGGTCACTCAAGATTAGTCCG | 6.05
GATACAGGGTGAGCTAGAGGCCAGAGTATGGAAA | 0.23
CAAACTAGGTCAAAGGTCAACGTCGAGCCAACCA | 7.5
CGGACTGGGGCAAAGGTTACCATACTCAGTACGA | 6.02
GCATACGGGTCAAAGGTTATAGCATGAATAGAAT | 7.06
ACTAGCAGGTCAAGGGTCACTCAAGATTAGTCCG | 6.3

Sequence | PBM binding z-score
CAAACTAGGTCACGAGGTCAAAGTCCGCTTCCCG | 6.85
TCATATAGGTTAAGGTGAAAGTCGAACGATATGA | 3.44
CTAACTAGGTCACGAAAGGTCAAAGTCGAATGAC | 6.57
CCTGCTAGGACAATGGTCAGCTAAAGCAGCTCGC | -0.776
CAAACTAGGTCAAAGGTCAAGGTCGAGCCAACCA | 7.68
GATACAGGGTCAAGGCCAGAATACGCGTATTGAT | 5.84
CGAACTAGGTCAGAGCAGGACAGTGAAGGATGAT | 3.19
CAAACTAGGTCAAAGGTCAAAGACGAGCCAACCA | 7.71
ATCTCTAGGTGAAAGTTCAGTGAATCCCGAGGAT | 5.61
CAAACTAGGTCACAGAGGTCAAAGTTCGTGCGTA | 6.83
CCTTACGGGTCTAGGTTATAGCACGGGTGGTACG | 0.0671
TCTTGTAGATCAAAGGTCAAGAAAGCCGAAGCCT | 6.32
ATATGTAGGTCAGGGTCATTCAGAAAGTAGGGAA | 6.06
AGTCAAAGTTCATCTGGGTAACGTAAGATATGCT | 4.98
TTACCAAGGTAAAAGGTCGTTGATGCACGCCTTG | 4.46
ACTAGAAGGCCAAGGGTCACTCAAGATTAGTCCG | 4.51
GATACAGGGTCAGCTAGAGGTCAGAGTATGGAAA | 5.57
TCATATAGGTAATAAAGGTGAAAGTCGGCATCTA | 3.1
TCTTGTAGATCAAAGCTTAAGAAAGCCGAAGCCT | 0.317
